Screening data deposited in PubChem by National Center for Advancing Translational Sciences (NCATS).
HCV inh = inhibitors of hepatitis C virus infection; Huh7.5.1 HCVcc-Cre infection, luciferase reporter, 44 h; Potency, µM (doses to about 41.8 µM), without a hit: top-dose activity change, negative = inhibition, most hits filed as inhibitors; actives 3.4% (n = 340,000); further: potency means the concentration at half of the fitted maximal effect
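Seed cells (1,000/well) for 4 h; treat with compound and infect with HCVcc-Cre, moi about 0.5. Incubate 44 h, then detect luciferase activity.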
HCMV inh = blocks human cytomegalovirus replication; HFF cells, HCMV-luciferase reporter, 72 h; stronger effect = lower value; activity change, negative = inhibition, % at 57.5 µM; actives 4.5% (n = 410,000); AID 1259415; in the data active means activity change below about -60%; inconclusive means no clear call, values can overlap the other calls; inactive means above about -39%
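Steps: HFFs plated, 16 h 37C; compounds added; HCMV-luciferase added to MOI 1 PFU/cell; 72 h 37C; OneGlo reagent, 5 min room temperature; luminescence read, normalized to controls.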
FMDV antiviral = blocks foot and mouth disease virus; AID 1159524; FMDV antiviral cell-based qHTS; actives 1.2% (n = 410,000); Potency, µM (highest dose often 57.9 µM), for the others: at the highest dose activity change, negative = inhibition, actives largely listed as inhibitors; calls by dose curve; tested in HEK293T cells; further: read-out not given here; potency means the concentration at half of the fitted maximal effect; nearly all actives have a fitted effect of over 45% in size
Vaccinia mCherry = inhibitors of vaccinia virus infection (mCherry reporter signal). Vaccinia virus mCherry reporter infection, fluorescence. actives 0.63% (n = 310,000). Potency, µM (top dose mostly 36.5 µM), for the others: at the top dose activity change, negative = inhibition, actives largely listed as inhibitors; calls by dose curve; tested in A549 cells; further: potency means the concentration at half of the fitted maximal effect; nearly all actives have a fitted effect of over 35% in size
VACV Venus inh = vaccinia inhibition (Venus reporter); actives 0.46% (n = 330,000); Vaccinia virus Venus reporter expression, fluorescence; AID 720580; Potency, µM (top dose mostly 36.5 µM), for inactives: top-dose activity change, negative = inhibition, actives largely listed as inhibitors; calls by dose curve; tested in A549 cells; further: potency means the concentration at half of the fitted maximal effect; nearly all actives have a fitted effect of over 30% in size
Sm TGR inh = inhibitors of Schistosoma mansoni thioredoxin glutathione reductase; purified TGR, DTNB reduction, TNB absorbance 405 nm; Potency, µM (highest dose often 114 µM), without a hit: at the top dose activity change, negative = inhibition, most hits filed as inhibitors; actives 3% (n = 360,000); further: potency means the concentration at half of the fitted maximal effect; nearly all actives have a fitted effect of over 60% in size
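Kinetic colorimetric format: TGR-catalysed, NADPH-driven DTNB reduction monitored via TNB absorbance. Enzyme dispensed at 20 nM; compound exposure 15 min at room temperature before reaction start.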
Active calls of the source: *; i = inactive; ? = inconclusive; / = no result given; [ ] = dose if it differs, or a comment. Shown are actives, neighbours in structure and some others; about 9.3% of the full set was active somewhere. Unless noted, the call rests on the fitted dose curve; in most records, active means well fitted curve in the direction sought with a large enough effect; inconclusive means small, poorly fitted or top-dose-only effect, or another doubt; inactive means no such curve, though single readings can be large; an effect the other way counts as inactive or inconclusive. On the % scale 0 is the no-effect control and ±100 the full control effect.

SMILES	HCV inh	HCMV inh	FMDV antiviral	Vaccinia mCherry	VACV Venus inh	Sm TGR inh
C=CCn1c(SCC(=O)Nc2nc(C)cs2)nnc1C(C)NC(=O)c1ccccc1Cl (stereo not given)	-17%	-3	16%	/	/	0%
COc1ccc2oc(=O)c(C(=O)N3CCN(c4ccccc4)CC3)cc2c1	0%	-2	/	i	-11%	-5%
Cc1ccc(C)c(Cn2c(=O)n(CCC(=O)NCc3ccco3)c(=O)c3sccc32)c1	?	/	-9%	/	/	-13%
CCOc1cc(CNCCCN2CCOCC2)cc(Br)c1OCc1ccccc1Cl	3.5µM*	?	-29%	?	?	3%[57.1 µM]
Clc1ccc(-c2nnc(-c3ccco3)nc2N2CCCCC2)cc1	-26%	?	-18%	i	-4%	2.8µM*
O=C(Nc1ccc(N=Nc2ccccc2)c(NC(=O)C2CCCO2)c1)C1CCCO1 (stereo not given)	2µM*	-61*	35%	-12%	?	-10%
Cc1ccc(CNC(=O)CS(=O)(=O)Cc2nc(-c3ccccc3C)oc2C)cc1	/	-61*	-10%	-10%	4%	2%
Cc1c(Cc2ccccc2)c(=O)oc2c(C)c(OCC(=O)NCc3ccccn3)ccc12	-1%	-14	-22%	-19%	-10%	2%
CCCOC(=O)c1ccc2c(c1)C(=O)N(c1ccccc1)C2=O	-3%	-17	/	-4%	-3%	9%
COc1cc([N+](=O)[O-])ccc1NC(=O)N1CCCCCC1	?	?	-3%	/	/	32µM*
CCCCOc1ccc(CNC(=O)c2cnc3sc(N4CCCC4)nn3c2=O)cc1	/	-1	-15%	-7%	-11%	-2%
Clc1ccc(SCc2cn3ccccc3n2)cc1	-3%	-37	0%	-11%	-6%	-1%
COc1cc(OC)c(OC)cc1/C=C/c1ccc2ccccc2[n+]1C	/	/	/	-14%	27%	/
CCc1nc(SCC(=O)Nc2ccc(C(=O)O)cc2)n[nH]1	17%	90	-18%	-11%	-11%	5%
COc1ccccc1CNC(=O)c1c(N)n(CCCN2CCOCC2)c2nc3ccccc3nc12	/	-30	-8%	13µM*	?	-1%
Cc1nnc(Sc2cc(NCCO)c([N+](=O)[O-])c3nonc23)s1	?	-10	?	i	-12%	?
CSc1ccc(CCNC(=O)CCn2c(=O)c3cccn3c3ccc(F)cc32)cc1	/	-22	-16%	-2%	1%	3%
CSCCC(NS(=O)(=O)c1ccccc1F)C(=O)NNC(=O)c1csc(N2CCOCC2)n1 (stereo not given)	?	-10	-4%	-16%	-7%	0%
COc1ccc(NC(=O)N/C=C/c2ccco2)cc1	-9%	-7	-10%	i	-4%	14µM*
Cc1ccc(NC(=O)c2cc(C(=O)c3cc(Cl)ccc3O)cn(-c3ccc(C)cc3)c2=O)cc1	?	-70*	0%	-1%	?	-1%
CN(C)S(=O)(=O)c1cccc(NC(=O)CSc2nc3c(cc2C#N)C(=O)CC(C)(C)C3)c1	5µM*	-80*	20µM*	?	?	2%
CC(C)=CCc1c2c(c(O)c3c(=O)c4c(oc13)-c1cc(O)c(O)cc1OC4C=C(C)C)C=CC(C)(C)O2 (stereo not given)	23%	/	?	11µM*	?	/
CC(=O)N1CCc2cc(C(=O)CN3CCC(C)CC3)ccc21	-8%	10	-16%	i	-13%	28µM*
Cc1ccc(C(=O)N/N=C/c2cc(Br)ccc2O)cn1	?	-102*	16%	/	/	2%
O=C(NCc1ccccc1Cl)c1ccc(S(=O)(=O)N2CCCC2)cc1	3%	42	-5%	i	-12%	-3%
SMILES	HCV inh	HCMV inh	FMDV antiviral	Vaccinia mCherry	VACV Venus inh	Sm TGR inh
CC1CC(C)(C)Nc2ccc(OC(=O)c3ccco3)cc21 (stereo not given)	-3%	-107*	?	/	8%	-32%
CN(C)c1ccc(C(=O)c2ccc(O)cc2O)cc1	-21%	150	3%	?	-18%	-18%
CCOC(=O)c1cnn2c(C(F)(F)F)cc(-c3ccc(Br)cc3)nc12	/	1	0%	-11%	-14%	40µM*
Cc1ccccc1NC(=O)Nc1nc(CN)cs1	/	1	-12%	-8%	-6%	/
CC1=C(C(=O)Nc2ccc(C)cc2C)C(c2ccccc2[N+](=O)[O-])n2ncc(C(=O)Nc3ccccc3)c2N1 (stereo not given)	/	-21	18%	i	-15%	-15%
CCc1sc(C(=O)Nc2nc(-c3ccccn3)cs2)cc1C	18µM*	/	12%	?	-19%	/
COC(=O)C1=CN(CCOC23CC4CC(CC(C4)C2)C3)C=C(C(=O)OC)C1c1ccsc1	32µM*	-32	-22%	-20%	?	6%
CCOc1ccccc1N(CC(=O)N1CCC(C(N)=O)CC1)S(=O)(=O)c1ccc(SC)cc1	3%	-70*	28%	-19%	-14%	-31%
Cc1ccc2cc(C#N)c(NCCNC(=S)NCCCN(C)C)nc2c1C	?	-12	-22%	?	13µM*	0%
Cc1ccc(S(=O)(=O)N2CCN(C(=O)C3CCN(c4ncnc5sc(C)c(C)c45)CC3)CC2)c(C)c1	4.5µM*	-80*	20µM*	/	/	/
CN(C)S(=O)(=O)c1cccc(NC(=O)CCCSc2ccccc2)c1	11µM*	-8	-23%	-16%	-9%	3%
Cc1ccc(OCCCN2CCC(C(O)(c3ccccc3)c3ccccc3)CC2)cc1	/	-18	-27%	?	?	/
O=C(COc1ccc(S(=O)(=O)N2CCOCC2)cc1)N1CCOCC1	27%	-31	0%	0%	-10%	0%
CCOCCCN(C(=O)c1ccco1)C(C(=O)NC1CCCC1)c1ccc(OC)cc1 (stereo not given)	21%	-28	-1%	3%	-3%	-6%
COCCNC(=O)C1CCC(=O)N1S(=O)(=O)c1ccc(C)cc1 (stereo not given)	-3%	22	-11%	0%	-4%	-5%
O=C(Nc1ccc(CN2CCOCC2)cc1)c1ccc(-c2cccc([N+](=O)[O-])c2)o1	32µM*	?	?	/	/	-15%
O=C1/C(=C\c2ccco2)SC(=S)N1C1CCCCC1	/	/	/	/	/	40µM*
CCCCN(CC)C(=O)CSc1nc2n[nH]c(C)c2c(=N)n1-c1cccc(OC)c1	/	77	-20%	?	?	4%
O=C(N/N=C/c1ccc(-c2cccc(C(F)(F)F)c2)o1)c1ccccc1Br	?	-62*	/	-28%	-26%	-1%
O=S(=O)(c1cccc2cccnc12)N1CCCc2ccccc21	8%	13	-5%	i	5%	8%
Cc1cc(Sc2nc(N)ncc2[N+](=O)[O-])ncn1	?	-99*	?	-4%	0%	2.2µM*
CCn1c(SCC(=O)N2CCCCCC2)nc2c(c1=O)SCC2	/	12	-13%	i	-11%	1%
COC(=O)c1scc(C)c1N/N=C(\C)c1cc(F)c(Cl)cc1F	6%	-26	44%	/	/	5%
